# Data published in the supplement of paper PMC7366291.
# Counter-ions that a name gives are not always drawn. ± gives the standard deviation or the standard deviation of the averaged measurements.
# How the values were obtained:
# Settings in all cases: 25 µM; exposure: 24-48 hpf
# [1] = system: Danio rerio Tg(wt1b:EGFP) embryo, pronephros; test: glomerular separation, fold change vs DMSO control; higher = glomeruli further apart (abnormal)
# Procedure, shortened: (§1)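 Dechorionated Tg(wt1b:EGFP) zebrafish embryos were exposed to 25 μM compound in 0.5% DMSO, HEPES-buffered E3 with 0.003% PTU, from 24 to 48 hpf at 28.5°C. Pronephroi were imaged dorsally in agarose-filled 96-well plates (470 nm, 10 z-slices). On maximum projections, 16 reference points were set manually in Fiji and a macro computed distances and angles. Values more than 2 SD from the feature mean were excluded. Each feature is a fold change relative to the mean of same-day DMSO controls.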
# [2] = system: Danio rerio Tg(wt1b:EGFP) embryo, pronephros; test: glomerular width (mean of left and right), fold change vs DMSO control; higher = wider glomerulus
# Procedure, shortened: as §1
# [3] = system: Danio rerio Tg(wt1b:EGFP) embryo, pronephros; test: fraction of imaged embryos annotated as normal kidney; higher = less nephrotoxic; extreme values may be limits of the assay
# Procedure, shortened: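 Tricaine-anaesthetised Tg(wt1b:EGFP) zebrafish larvae were oriented dorsally in agarose-filled 96-well plates, and their pronephroi were recorded by widefield fluorescence at 470 nm in 10 z-slices. Before this, the dechorionated embryos had been exposed in 12-well plates to 25 μM compound in 0.5% DMSO and 5 mM HEPES-buffered E3 with 0.003% PTU, from 24 to 48 hpf at 28.5°C. Maximum projections were annotated manually for each embryo, and the read-out is the fraction per treatment classed as normal kidney.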
# [4] = system: Danio rerio Tg(wt1b:EGFP) embryo, pronephros; test: pronephric angle neck segment to proximal convoluted tubule (mean of left and right), fold change vs DMSO control; higher = larger pronephric angle
# Procedure, shortened: as §1
Compound,glomerular separation [1],glomerular width [2],fraction of imaged embryos annotated as normal kidney [3],pronephric angle neck segment [4]
CC(=O)O[C@]1(C(C)=O)CC[C@H]2[C@@H]3C=C(Cl)C4=CC(=O)[C@@H]5C[C@@H]5[C@]4(C)[C@H]3CC[C@@]21C [Cyproterone acetate],1.2 ± 0.46,0.931 ± 0.028,0.917,0.977 ± 0.017
O=C(Nc1cccc2c(=O)cc(-c3nnn[nH]3)oc12)c1ccc(OCCCCc2ccccc2)cc1 [Pranlukast],1.04 ± 0.37,1.01 ± 0.019,0.833,1.01 ± 0.041
Fc1ccc([C@@H]2CCNC[C@H]2COc2ccc3c(c2)OCO3)cc1 [Paroxetine Hydrochloride],0.594 ± 0.17,1.03 ± 0.042,1,0.9885 ± 0.0011
O=C(NCCNCC(O)COc1ccc(O)cc1)N1CCOCC1 (stereo not given) [Xamoterol hemifumarate],1.01 ± 0.28,0.983 ± 0.011,1,0.98 ± 0.045
COc1nc(N)nc2c1ncn2[C@@H]1O[C@H](CO)[C@@H](O)[C@@H]1O [Nelarabine],0.929 ± 0.39,0.992 ± 0.058,0.727,0.984 ± 0.073
CCN(CC)CCNC(=O)c1cc(Cl)c(N)cc1OC [Metoclopramide monohydrochloride],0.868 ± 0.25,0.962 ± 0.015,0.833,0.944 ± 0.032
CC(Cc1cccc(C(F)(F)F)c1)NCCOC(=O)c1ccccc1 (stereo not given) [Benfluorex],0.843 ± 0.23,1 ± 0.03,0.917,1.04 ± 0.045
CC[N+](C)(C)c1cccc(O)c1 [Edrophonium chloride],1.26 ± 0.22,1.03 ± 0.026,0.833,0.876 ± 0.05
Cc1c(OCC(F)(F)F)ccnc1C[S+]([O-])c1nc2ccccc2[nH]1 (stereo not given) [Lansoprazole],1.25 ± 0.57,0.949 ± 0.04,0.333,1.17 ± 0.034
CCOC(=O)[C@H](CCc1ccccc1)N[C@H]1CCc2ccccc2N(CC(=O)O)C1=O [Benazepril hydrochloride],0.73 ± 0.18,1.05 ± 0.023,0.75,0.964 ± 0.087
COCC1=C(C(=O)OC(C)OC(=O)OC(C)C)N2C(=O)[C@@H](NC(=O)/C(=N\OC)c3csc(N)n3)[C@H]2SC1 (stereo not given in full) [Cefpodoxime proxetil],1.06 ± 0.52,0.893 ± 0.055,1,1.05 ± 0.054
NS(=O)(=O)c1cc2c(cc1C(F)(F)F)NCNS2(=O)=O [Hydroflumethiazide],0.97 ± 0.25,1.07 ± 0.035,0.727,1.04 ± 0.14
C[C@H]1NC(=O)NC1=O [Methylhydantoin-5-(D)],0.867 ± 0.33,0.991 ± 0.011,0.917,1.02 ± 0.02
CN(C)CC/C=C1/c2ccccc2Sc2ccc(Cl)cc21 [Chlorprothixene hydrochloride],0.89 ± 0.23,1.034 ± 1.4e-05,0.727,1.04 ± 0.074
CC(=O)[C@H]1CC[C@H]2[C@@H]3C=CC4=CC(=O)CC[C@@]4(C)[C@@H]3CC[C@]12C [Dydrogesterone],1.29 ± 0.6,1.04 ± 0.02,0.833,0.973 ± 0.012
CC(C)(Sc1cc(C(C)(C)C)c(O)c(C(C)(C)C)c1)Sc1cc(C(C)(C)C)c(O)c(C(C)(C)C)c1 [Probucol],0.815 ± 0.18,0.925 ± 0.06,1,0.928 ± 0.023
CCOC(=O)O[C@]1(C(=O)OCCl)CC[C@H]2[C@@H]3CCC4=CC(=O)C=C[C@]4(C)[C@H]3[C@@H](O)C[C@@]21C [Loteprednol etabonate],1.27 ± 0.56,0.884 ± 0.029,0.833,1.09 ± 0.042
NCCc1ccc(O)c(O)c1 [Dopamine hydrochloride],1.08 ± 0.44,1.05 ± 0.054,0.917,1.011 ± 0.005
C(=C\c1ccccc1)/CN1CCN(C(c2ccccc2)c2ccccc2)CC1 [Cinnarizine],1.15 ± 0.31,1.03 ± 0.024,0.75,0.995 ± 0.045
Cc1cc(NC(=O)C2=C(O)c3ccccc3S(=O)(=O)N2C)no1 [Isoxicam],1.19 ± 0.55,1.04 ± 0.034,0.917,1.02 ± 0.036
N=C(N)c1ccc(OCCCCCOc2ccc(C(=N)N)cc2)cc1 [Pentamidine isethionate],0.801 ± 0.21,0.99 ± 0.024,1,0.982 ± 0.02
"C[C@@]1(O)CCOC(=O)C1 [Mevalonic-D, L acid lactone]",0.897 ± 0.23,1.09 ± 0.03,0.75,1.062 ± 0.0042
C[C@H](N)[C@H](O)c1cccc(O)c1 [Metaraminol bitartrate],0.797 ± 0.44,0.961 ± 0.083,0.667,0.771 ± 0.017
O=C1CN(/N=C/c2ccc(-c3ccc([N+](=O)[O-])cc3)o2)C(=O)N1 [Dantrolene sodium salt],1.46 ± 0.66,0.974 ± 0.084,0.833,1.02 ± 0.016
C=C(NC(=O)C(=C)NC(=O)c1csc(C2=N[C@@H]3c4csc(n4)[C@H]4NC(=O)c5csc(n5)[C@H]([C@](C)(O)[C@@H](C)O)NC(=O)[C@H]5CSC(=N5)/C(=C/C)NC(=O)[C@H]([C@@H](C)O)NC(=O)c5csc(n5)[C@]3(CC2)NC(=O)[C@H](C)NC(=O)C(=C)NC(=O)[C@H](C)NC(=O)[C@H]([C@@H](C)CC)N[C@@H]2C=Cc3c([C@H](C)O)cc(nc3[C@H]2O)C(=O)O[C@@H]4C)n1)C(N)=O [Thiostrepton],1.02 ± 0.32,1.02 ± 0.056,0.917,1.01 ± 0.12
CCN(CC)CCNC(=O)c1ccc(N)cc1 [Procainamide hydrochloride],0.95 ± 0.48,1.11 ± 0.027,0.455,1.1 ± 0.22
C=C1/C(=C\C=C2/CCC[C@]3(C)[C@@H]([C@H](C)/C=C/[C@@H](O)C4CC4)CC[C@@H]23)C[C@@H](O)C[C@@H]1O [Calcipotriene],1.01 ± 0.34,1.06 ± 0.012,0.75,0.89787 ± 0.00058
Cn1cnc([N+](=O)[O-])c1Sc1ncnc2[nH]cnc12 [Azathioprine],1.2 ± 0.26,1.02 ± 0.042,0.833,0.994 ± 0.015

Compound,glomerular separation [1],glomerular width [2],fraction of imaged embryos annotated as normal kidney [3],pronephric angle neck segment [4]
CCCCOC(=O)c1ccc(O)cc1 [Butylparaben],1.67 ± 0.4,0.994 ± 0.022,0.5,1.11 ± 0.038
N=C(N=C(N)N)N1CCOCC1 [Moroxidine hydrochloride],1.26 ± 0.44,1.07 ± 0.049,0.75,0.903 ± 0.039
CC(C)NCC(O)COc1ccc(COCCOC(C)C)cc1 (stereo not given) [Bisoprolol fumarate],1.2 ± 0.41,1.07 ± 0.03,0.583,0.999 ± 0.083
COc1ccccc1O [Guaiacol],1.03 ± 0.3,1.007 ± 0.0036,0.917,1.02 ± 0.035
N#Cc1cc(NC(=O)C(=O)O)c(Cl)c(NC(=O)C(=O)O)c1 [Lodoxamide],1.24 ± 0.55,0.9808 ± 0.0037,0.917,1.05 ± 0.059
Cc1c(-c2ccccc2)oc2c(C(=O)OCCN3CCCCC3)cccc2c1=O [Flavoxate hydrochloride],1.17 ± 0.37,1.08 ± 0.037,0.75,1.06 ± 0.02
CC[N+](C)(CC)CCC[n+]1c(-c2ccccc2)c2cc(N)ccc2c2ccc(N)cc21 [Propidium iodide],0.946 ± 0.41,1.16 ± 0.087,0.727,0.959 ± 0.036
CC(=O)c1ccc2c(c1)N(CCCN(C)C)c1ccccc1S2 [Acetopromazine maleate salt],0.953 ± 0.23,0.924 ± 0.071,1,0.969 ± 0.02
CN(C)CCN(Cc1ccc(Cl)cc1)c1ccccn1 [Chloropyramine hydrochloride],0.981 ± 0.57,1.07 ± 0.064,0.917,0.964 ± 0.016
CN(C)[C@@H]1C(O)=C(C(N)=O)C(=O)[C@@]2(O)C(O)=C3C(=O)c4c(O)ccc(Cl)c4[C@@](C)(O)[C@H]3C[C@@H]12 [Chlortetracycline hydrochloride],1.18 ± 0.35,1.04 ± 0.012,0.583,0.9692 ± 0.0065
CCN(CC)C(=O)c1ccc(O)c(OC)c1 [Ethamivan],1.08 ± 0.29,1.1 ± 0.019,0.818,1.019 ± 0.0025
COc1ccccc1N1CCN(CCCCNC(=O)c2ccc3ccccc3c2)CC1,0.691 ± 0.17,1.02 ± 0.049,0.917,0.969 ± 0.018
Cc1onc(-c2c(F)cccc2Cl)c1C(=O)N[C@@H]1C(=O)N2[C@@H]1SC(C)(C)[C@@H]2C(=O)O [Flucloxacillin sodium],1.05 ± 0.33,0.989 ± 0.024,0.833,0.958 ± 0.025
CCCNC(C)C(=O)Nc1ccccc1C (stereo not given) [Prilocaine hydrochloride],1.28 ± 1.1,0.947 ± 0.032,0.75,1.02 ± 0.081
COCCOC(=O)C1=C(C)NC(C)=C(C(=O)OC/C=C/c2ccccc2)C1c1cccc([N+](=O)[O-])c1 (stereo not given) [Cilnidipine],3.85 ± 1.1,0.735 ± 0.012,0,1.248 ± 0.0032
C[C@]12CC[C@@H]3c4ccc(OS(=O)(=O)O)cc4CC[C@H]3[C@@H]1CCC2=O [Estropipate],1.27 ± 0.59,0.95203 ± 0.00068,0.75,1.02 ± 0.012
Clc1ccc2nsnc2c1NC1=NCCN1 [Tizanidine hydrochloride],1.02 ± 0.43,1.01 ± 0.016,0.833,0.984 ± 0.036
COc1c(N2C[C@@H]3CCCN[C@@H]3C2)c(F)cc2c(=O)c(C(=O)O)cn(C3CC3)c12 [Moxifloxacin],0.919 ± 0.39,0.971 ± 0.024,0.909,0.998 ± 0.029
COc1ccc2[nH]c([S+]([O-])Cc3ncc(C)c(OC)c3C)nc2n1 (stereo not given) [Tenatoprazole],1.61 ± 0.86,0.93 ± 0.064,0.917,1.17 ± 0.069
N[C@@H](Cc1ccc(O)c(O)c1)C(=O)O [Levodopa],1.02 ± 0.31,1.06 ± 0.048,0.917,0.972 ± 0.018
COc1ccc(/C=C/C(=O)Nc2ccccc2C(=O)O)cc1OC [Tranilast],2.14 ± 1.2,1.08 ± 0.049,0.583,1.139 ± 0.0021
Clc1ccc(COC(Cn2ccnc2)c2ccc(Cl)cc2Cl)c(Cl)c1 (stereo not given) [Miconazole],3.42 ± 1.6,0.865 ± 0.069,0.0909,1.481 ± 0.012
c1cnc(N2CCN(Cc3ccc4c(c3)OCO4)CC2)nc1 [Piribedil hydrochloride],1.01 ± 0.4,0.962 ± 0.028,0.833,1.01 ± 0.055
CC(=O)CCCCn1c(=O)c2c(ncn2C)n(C)c1=O [Pentoxifylline],0.678 ± 0.2,0.971 ± 0.032,0.583,0.752 ± 0.033
Cc1cc2cc3c(C)cc(=O)oc3c(C)c2o1 [Trioxsalen],0.97 ± 0.24,1.019 ± 0.01,0.917,1.03 ± 0.049
"CCN(CC)CCOc1ccc(C(=C(Cl)c2ccccc2)c2ccccc2)cc1 [Clomiphene citrate (Z,E)]",1.1 ± 0.41,0.981 ± 0.019,0.75,0.974 ± 0.053
CS(=O)(=O)OCCCCOS(C)(=O)=O [Busulfan],0.771 ± 0.21,0.97453 ± 0.00036,0.75,0.943 ± 0.034
